MEX-5 binding: C. elegans MEX-5 TCR-2 RNA binding activity | activity score (negative = inhibition of binding), % at 10 µM | 300,000 tested, 0.38% active | Q9XUB2 | MEX-5/FITC-TCR2 RNA binding, fluorescence polarization; hits give low values | AID 1832;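 active means inhibition past about -25% in most replicates, and total fluorescence under double the plate's negative control median, limit read from the data; inconclusive means replicates evenly split on the limit, or fluorescence at least double controls; inactive means too little inhibition in most replicates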;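 further: 0% = DMSO and -100% = 5 µM competing unlabeled TCR2 RNA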
GLD-1 RNA inh: GLD-1-TGE RNA interaction inhibition (C. elegans) | purified GLD-1 + fluorescein TGE RNA, fluorescence polarization | inhibition, % at 5.96 µM | AID 2280 | Q17339 | 320,000 tested, 0.44% active;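 active means percent inhibition above a per-plate cutoff, the plate mean of test compounds plus 3 SD, cut at about 30% in these data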;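 further: 0% = DMSO wells with GLD-1 and probe and 100% = wells lacking GLD-1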
BCLXL inh: inhibitors of human Bcl-xL. Q07817. inhibition, % at 10.9 µM. 320,000 tested, 0.7% active. GST-Bcl-xL / FITC-Bim BH3 peptide fluorescence polarization. AID 2129;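 active means inhibition above the mean of all tested compounds plus 3 SD, cutoff set per campaign, cut at about 30% in these data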;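 further: 0% = DMSO wells and 100% = unlabeled Bim-BH3 peptide competitor; inhibitors lower millipolarization by displacing the labeled peptide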
Target sequence (Q07817 whole entry, looked up): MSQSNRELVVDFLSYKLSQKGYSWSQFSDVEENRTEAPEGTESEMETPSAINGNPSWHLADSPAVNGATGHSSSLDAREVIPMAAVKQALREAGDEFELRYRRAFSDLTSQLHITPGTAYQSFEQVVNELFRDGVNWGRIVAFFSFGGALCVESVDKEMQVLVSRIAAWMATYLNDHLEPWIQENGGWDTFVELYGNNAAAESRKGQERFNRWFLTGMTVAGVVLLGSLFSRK
MCL1-BIM inh: inhibitors of human MCL1 binding to BIM-BH3 peptide; Q07820; GST-MCL1 / FITC-Bim-BH3 fluorescence polarization; inhibition, % at 10.9 µM; 320,000 tested, 0.68% active; AID 2057;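 active means inhibition above the mean inhibition of all tested compounds plus 3 SD, set per campaign, cut at about 40% in these data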;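 further: 0% = DMSO wells and 100% = unlabeled Bim-BH3 peptide control; higher means more loss of mP so more displacement of Bim peptide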
EBV gp42 block: blocks Epstein-Barr virus glycoprotein 42 binding; Q1HVG2; Fluorescence polarization binding assay, mP read-out; inhibition, % (tested at 21.74 µM); 220,000 tested, 0.42% active; in the data active means inhibition above about 50%
Target sequence (Q1HVG2 whole entry, looked up): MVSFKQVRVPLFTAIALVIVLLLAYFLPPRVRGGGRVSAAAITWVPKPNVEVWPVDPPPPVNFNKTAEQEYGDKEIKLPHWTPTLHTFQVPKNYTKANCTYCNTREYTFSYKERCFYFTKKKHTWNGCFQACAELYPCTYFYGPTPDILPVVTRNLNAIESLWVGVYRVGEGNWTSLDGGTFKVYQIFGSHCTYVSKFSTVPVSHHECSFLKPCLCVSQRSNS
An asterisk follows results filed as active; ? = inconclusive; . = not tested or not shown. Hits are enriched below; roughly 1.3% of the tested compounds scored in any of these assays.

SMILES	MEX-5 binding	GLD-1 RNA inh	BCLXL inh	MCL1-BIM inh	EBV gp42 block
O=C1C2C3C=CC(C3=C(c3ccccc3)c3ccccc3)C2C(=O)N1Cc1ccccc1 (centres undefined)	0	6	6	4	63*
COc1ccc(-c2nnc(Nc3ccc(S(=O)(=O)Nc4nccs4)cc3)c3ccccc23)cc1	1	.	.	.	52*
O=C1OC(/C(=C\Nc2cc(Cl)ccc2O)[N+](=O)[O-])c2ccccc21 (centres undefined)	-26*	9	1	-4	-2
Cc1ccc(Cn2c(C(C)Nc3nc(C)cs3)nc3cc(Cl)c(Cl)cc32)cc1 (centres undefined)	-3	-27	1	7	.
N#Cc1ccsc1NC(=O)CSc1ncn[nH]1	-1	-4	4	4	-7
Cc1nc(NC(=O)/C=C/c2ccc(C(C)(C)C)cc2)sc1C(=O)N(C)C	1	3	-8	13	-11
Cc1cccc(Cn2nc(C)cc2NC(=O)CCCn2ccc([N+](=O)[O-])n2)c1	0	3	-1	-2	-4
O=C(CCN1C(=O)COc2ccccc21)NCc1ccco1	-2	3	10	6	53*
COc1ccc(-c2nn(-c3ccccc3)cc2/C=C2/SC(=S)N(CCC(=O)O)C2=O)cc1	2	-13	6	2	.
C=CC[C@H](CC(=O)N(CCO)Cc1ccccc1)C(=O)N[C@H](C)COC(=O)[C@@H](CC=C)CC(=O)OC(C)(C)C	.	1	.	.	.
CCOc1ccc(-c2csc(NC(=O)CSCC(=O)O)n2)c2ccccc12	0	5	5	20	4
Cc1cccc(NC(=O)c2ccc([N+](=O)[O-])cc2Cl)n1	3	-4	-3	-3	5
C#CCn1c(=O)cc(C)c2ccccc21	0	-2	-1	1	-7
Cc1ccc(-c2cc(-c3ccc(C)o3)nc(N)c2C#N)cc1	-2	39*	32*	45*	4
O=S1(=O)CC2SC(=S)N(Cc3ccccc3)C2C1 (centres undefined)	-1	6	-2	-4	-15
O=C(O)/C(=C/c1ccco1)NC(=O)c1ccc(Br)o1	1	-1	17	23	.
COc1ccc(NC(=O)CN2CCCCC2)c([N+](=O)[O-])c1	1	3	-1	-1	-5
C#CNC(=O)C1(CC=C)CCNCC1	1	7	3	-3	.
COc1ccc(C(=O)NCCS(=O)(=O)N(C)C2CCCCC2)cc1	2	-1	-5	-5	.
CC(=O)NC(CC(=O)Nc1ccc2c(c1)OCCO2)c1ccccc1 (centres undefined)	1	2	-12	-16	.
O=C(N/N=C/c1cc(Cl)cc([N+](=O)[O-])c1O)c1ccccc1NS(=O)(=O)c1cccs1	-47*	-3	-2	9	-2
CCC(=S)/C=C1\Sc2ccc3ccccc3c2N1CCCS(=O)(=O)O	-68*	-4	14	26	4
O=[N+]([O-])c1ccccc1/C=C/C=N/n1c(-c2ccc(Cl)cc2)n[nH]c1=S	1	3	-21	0	86*
COc1ccc(NC(=O)CSc2ccc3c4c(cccc24)C(=O)c2ccccc2-3)cc1	-19	-17	15	-6	133*
Cc1ccc(/C=c2\sc3nc(-c4ccccc4Br)nn3c2=O)o1	-5	-3	16	32	-2
SMILES	MEX-5 binding	GLD-1 RNA inh	BCLXL inh	MCL1-BIM inh	EBV gp42 block
CCOC(=O)CN=C1CC(C)(C)CC2=C1Sc1ncnc(N(C)C)c1N2	-21	14	38*	29	43
CCCOc1ccc(-c2nn(-c3ccccc3)cc2/C=C2\SC(=S)N(C3CCS(=O)(=O)C3)C2=O)cc1 (centres undefined)	-1	2	-3	-6	69*
C[C@H](NC(N)=O)C(=O)OCC(=O)NCc1cccs1	3	2	-4	-2	-29
Cc1ccc(N2C(=O)C3CCC(C)(C2=O)C3(C)C)cc1C (centres undefined)	3	7	38*	-2	-4
CCOC(=O)/C(C#N)=C/c1cc2cc(C)c(C)cc2nc1Cl	-3	-9	-4	-11	-19
Cc1ccc(O)c(-c2cc(C(=O)Nc3ccc(S(=O)(=O)Nc4nccc(C)n4)cc3)[nH]n2)c1	-29*	5	9	5	-3
COc1cccc(CCN2C(=O)C(=O)N([C@@H](CNCc3ccccc3)Cc3ccccc3F)C[C@@H]2C(C)(C)C)c1	.	181*	5	6	.
Nc1cc2nsnc2cc1Br	-2	11	42*	41*	50
CC(=O)[C@@H]1[C@@H](C(=O)c2ccccc2)[C@]2(C(=O)Nc3ccccc32)[C@H]2C=Cc3cc(F)ccc3N12	1	6	20	15	-2
S=C(Nc1ccc2[nH]ccc2c1)NC1CCCCC1	2	1	-4	3	-4
CCCCC1=CC2=CC(=O)C(C)(OC(=O)CC)C(=O)C2=CN1c1cccc(C#N)c1 (centres undefined)	-6	40*	31*	32	.
C=CCn1c(=O)/c(=C\c2ccccn2)s/c1=C(/C#N)C(=O)NCC1CCCO1 (centres undefined)	-28*	4	-1	-5	3
CCC1C2CN(C(C)=O)CC=C2C(C#N)=C(N)C1(C#N)C#N (centres undefined)	-4	13	19	22	-6
C/C(=N\NC(=O)c1nnn(-c2nonc2N)c1CSc1ccc(Cl)cc1)c1ccco1	-4	1	-3	5	.
CCN(CC)c1ccc2cc(C(=O)NNC(=O)c3ccc(S(=O)(=O)N4CCCCC4)cc3)c(=O)oc2c1	?	-21	-9	-14	174*
O=C1C2C3C=CC(C3=C(c3ccccc3)c3ccccc3)C2C(=O)N1CCO (centres undefined)	-1	-5	4	5	-6
COc1ccc(Nc2ncnc3nc[nH]c23)cc1OC	-33*	1	-1	-1	-8
N=c1c(C(=O)NCCN2CCOCC2)cc2c(=O)n3ccccc3nc2n1CCc1ccccc1	-28*	14	14	4	.
CCN1CC=C2C(C#N)=C(N)C(C#N)(C#N)C(c3cc(Cl)ccc3Cl)C2C1 (centres undefined)	?	104*	122*	150*	73*
CCOC(=O)CCCNC(=O)CSc1nc2ccc(OCC)cc2[nH]1	2	4	5	5	-9
Cc1cc(OCC(=O)NC2CCN(Cc3ccccc3)CC2)c2c(C)cc(=O)oc2c1	1	5	5	7	.
COCc1cc(C)nc(OCC(=O)N/N=C/c2ccc(-c3cc([N+](=O)[O-])ccc3C)o2)c1C#N	-1	-4	2	0	1
Cc1c(N=Nc2c(-c3ccc([N+](=O)[O-])cc3)[nH]n(C(N)=S)c2=O)cccc1[N+](=O)[O-]	.	.	.	.	109*
CSC1=N/C(=C\c2ccccc2F)C(=O)S1	2	-4	5	7	99*
CCOc1cccc(C2C(C(=O)c3ccco3)=C(O)C(=O)N2Cc2ccncc2)c1 (centres undefined)	0	-2	5	6	-1
CCSc1nc2sc3c(c2c(=O)[nH]1)CCCC3	1	-12	1	-1	66*
CC(C)(C)c1ccc(OCC(=O)Nc2ccc3c4c(cccc24)C(=O)NC3=O)cc1	-7	.	.	.	57*
O=C(CSc1nnnn1-c1cccc2c1CCCC2)N1CCCC1	-1	-5	3	4	-2
CCCn1c(/C=C/c2ccccc2)nc2ccccc21	-3	-4	2	0	-7

High-throughput results from PubChem.
